Unmarked numbers belong to inactive results. A call without a number means that no potency is given here. For some assays here: Potency and affinity values are given separately. Activity calls are given as the source filed them. Unless noted, no rule for the calls is given here.
Experiments:
[1] = antimalarial activity against Dd2 strain (AID 2302;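 active = growth inhibition above 50% at the single 2 µM test dose, taken to imply half-maximal potency below 2 µM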); conditions: P. falciparum Dd2 in RBCs, LDH growth readout, 72 h; at 2 µM; stronger effect = higher value
[2] = HepG2 cytotoxicity, primary screen, cytotoxicity control for P. falciparum antimalarial project, cell-based, ATP luminescence (AID 2303;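 active = inhibition above 50%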); conditions: HepG2 viability, 24-48 h, at 10 µM, stronger effect = higher value
[3] = target: L-lactate dehydrogenase (Plasmodium falciparum (isolate CDC / Honduras)) (UniProt Q27743); test: PfLDH activity inhibition – cell lysate, 3D7 strain, counter-screen for P. falciparum growth inhibition project (AID 2304); conditions: P. falciparum 3D7 crude extract, LDH APAD/NBT absorbance; at 2 µM; stronger effect = higher value
Chain of L-lactate dehydrogenase (Plasmodium falciparum (isolate CDC / Honduras)) (Q27743 whole entry, looked up): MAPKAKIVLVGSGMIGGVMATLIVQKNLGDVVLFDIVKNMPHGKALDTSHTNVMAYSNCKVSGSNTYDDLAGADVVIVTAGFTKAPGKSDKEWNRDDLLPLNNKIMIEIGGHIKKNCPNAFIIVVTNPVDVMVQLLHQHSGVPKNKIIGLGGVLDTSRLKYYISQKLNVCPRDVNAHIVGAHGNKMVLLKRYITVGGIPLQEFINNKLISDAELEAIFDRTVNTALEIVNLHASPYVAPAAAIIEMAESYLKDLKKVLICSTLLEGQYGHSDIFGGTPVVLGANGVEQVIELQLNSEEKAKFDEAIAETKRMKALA

[4] = inhibition of 3D7 malaria parasite growth – strain 3D7 (AID 2306); conditions: P. falciparum 3D7 erythrocytic growth, LDH absorbance, 72 h; at 2 µM; stronger effect = higher value
[5] = target: Calcium-dependent protein kinase 1 (Plasmodium falciparum (isolate 3D7)) (UniProt P62344); test: PfCDPK1 kinase inhibitors, biochemical, TCAMS library (AID 1159585; cut-off not given, nearly all actives have IC50 up to about 0.98 µM;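 also: inhibitors leave more ATP so luminescence rises with inhibition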); conditions: recombinant PfCDPK1, Kinase-Glo ATP depletion luminescence
Chain of Calcium-dependent protein kinase 1 (Plasmodium falciparum (isolate 3D7)) (P62344 whole entry, looked up): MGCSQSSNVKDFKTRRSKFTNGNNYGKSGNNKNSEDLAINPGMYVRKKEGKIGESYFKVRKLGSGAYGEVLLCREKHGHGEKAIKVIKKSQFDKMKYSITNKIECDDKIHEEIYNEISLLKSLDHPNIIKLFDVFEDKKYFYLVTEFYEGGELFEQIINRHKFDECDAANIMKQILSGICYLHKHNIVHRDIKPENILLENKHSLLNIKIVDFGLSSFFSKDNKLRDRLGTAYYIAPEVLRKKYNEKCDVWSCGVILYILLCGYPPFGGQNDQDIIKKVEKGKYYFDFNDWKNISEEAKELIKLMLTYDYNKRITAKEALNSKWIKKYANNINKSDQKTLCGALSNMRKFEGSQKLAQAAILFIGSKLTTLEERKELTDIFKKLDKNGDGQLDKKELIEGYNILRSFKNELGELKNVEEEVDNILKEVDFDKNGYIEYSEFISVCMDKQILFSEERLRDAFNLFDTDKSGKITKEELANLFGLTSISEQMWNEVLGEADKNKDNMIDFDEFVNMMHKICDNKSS

[6] = target: Plasmodium falciparum protein kinase 6 (PK6, PF3D7_1337100) (UniProt Q8IDW1); test: PfPK6 kinase inhibitors, biochemical, TCAMS library (AID 1159586); conditions: recombinant PfPK6, Kinase-Glo ATP depletion luminescence
Chain of Plasmodium falciparum protein kinase 6 (PK6, PF3D7_1337100) (Q8IDW1 1-305): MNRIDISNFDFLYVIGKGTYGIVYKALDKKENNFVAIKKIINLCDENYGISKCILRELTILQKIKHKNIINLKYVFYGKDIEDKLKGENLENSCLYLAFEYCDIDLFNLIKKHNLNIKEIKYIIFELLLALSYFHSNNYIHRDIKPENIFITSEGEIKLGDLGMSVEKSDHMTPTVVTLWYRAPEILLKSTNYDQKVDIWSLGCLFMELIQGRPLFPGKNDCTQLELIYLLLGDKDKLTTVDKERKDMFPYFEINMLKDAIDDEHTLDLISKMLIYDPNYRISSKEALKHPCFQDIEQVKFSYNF

[7] = target: Protein kinase 7 (PK7), Plasmodium falciparum 3D7 (PF3D7_0213400) (UniProt Q7YTF7); test: inhibition of Plasmodium PK7 catalytic activity – biochemical, TCAMS antimalarial set, Kinase-Glo luminescence (AID 1159587); conditions: recombinant PfPK7, Kinase-Glo ATP depletion luminescence
Chain of Protein kinase 7 (PK7), Plasmodium falciparum 3D7 (PF3D7_0213400) (Q7YTF7 1-343): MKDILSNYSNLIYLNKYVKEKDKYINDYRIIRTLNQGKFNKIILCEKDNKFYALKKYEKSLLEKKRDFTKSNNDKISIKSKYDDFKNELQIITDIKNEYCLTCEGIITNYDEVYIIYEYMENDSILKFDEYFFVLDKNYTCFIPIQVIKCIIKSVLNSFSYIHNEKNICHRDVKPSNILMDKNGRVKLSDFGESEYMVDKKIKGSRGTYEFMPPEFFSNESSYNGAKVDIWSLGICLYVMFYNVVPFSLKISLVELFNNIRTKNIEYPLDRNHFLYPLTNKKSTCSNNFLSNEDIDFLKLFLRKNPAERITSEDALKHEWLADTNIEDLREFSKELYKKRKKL

[8] = target: Calcium-dependent protein kinase 4 (Plasmodium falciparum (isolate 3D7)) (UniProt Q8IBS5); test: PfCDPK4 kinase inhibitors, biochemical, TCAMS library (AID 1159588; cut-off not given, nearly all actives have IC50 up to about 0.91 µM); conditions: recombinant PfCDPK4, Kinase-Glo ATP depletion luminescence
Chain of Calcium-dependent protein kinase 4 (Plasmodium falciparum (isolate 3D7)) (Q8IBS5 whole entry, looked up): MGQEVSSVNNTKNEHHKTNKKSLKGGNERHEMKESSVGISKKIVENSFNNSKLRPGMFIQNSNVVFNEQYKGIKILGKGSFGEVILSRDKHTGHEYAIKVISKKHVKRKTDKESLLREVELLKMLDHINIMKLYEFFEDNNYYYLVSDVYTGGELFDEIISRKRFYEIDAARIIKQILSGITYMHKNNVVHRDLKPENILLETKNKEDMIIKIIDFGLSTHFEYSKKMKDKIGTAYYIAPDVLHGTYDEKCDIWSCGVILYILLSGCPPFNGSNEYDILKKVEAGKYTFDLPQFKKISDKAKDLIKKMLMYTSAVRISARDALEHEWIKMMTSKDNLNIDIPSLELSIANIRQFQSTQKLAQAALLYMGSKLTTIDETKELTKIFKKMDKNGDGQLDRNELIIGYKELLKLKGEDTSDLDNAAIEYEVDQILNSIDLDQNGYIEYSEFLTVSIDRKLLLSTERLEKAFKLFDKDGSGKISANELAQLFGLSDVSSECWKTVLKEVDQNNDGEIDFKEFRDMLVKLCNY

SMILES	growth inhibition [1]	inhibition [2]	inhibition [3] [%]	growth inhibition [4]	outcome [5]	outcome [6]	outcome [7]	outcome [8]
c1ccc(CN2CCN(c3cc(-c4cncc(-c5ccccc5)c4)nc(-c4ccccc4)n3)CC2)cc1	12%	9%	0	88% (active)	inactive	inactive	inactive	inactive
Cc1ccc2c(NN=Cc3ccc(Cl)cc3)cc(C)nc2c1	34%	-1%	-2	100% (active)	inactive	inactive	inactive	inactive
Cc1[nH]c(C)c(-c2ccc(CCc3ccc(C(F)(F)F)cc3)nc2)c(=O)c1Cl	97% (active)	24%	2	97% (active)	inactive	inactive	inactive	inactive
CC(=O)Nc1ccc(C(=O)Nc2cccc(-c3ccc(-c4nc5c(C)cccc5[nH]4)cc3)c2)cn1	94% (active)	25%	4	100% (active)	inactive	inactive	inactive	inactive
Nc1c2c(nc3ccc(NC(=O)c4ccccc4)cc13)CCCC2	8%	0%	-8	99% (active)	inactive	inactive	inactive	inactive
COCCCNC(=O)c1ccc(O)c(-c2cc(Cl)cc(Cl)c2)c1	34%	22%	-7	94% (active)	inactive	inactive	inactive	inactive
COc1ccc2nccc([C@@H](O)CN3CCC(NCc4ccc5c(c4)NC(=O)CS5)CC3)c2c1	36%	-4%	-1	102% (active)	inactive	inactive	inactive	inactive
COc1ccc2ncc(F)c([C@H](O)CN3CCC(NCc4cc5c(cn4)OCCO5)CC3)c2c1	97% (active)	5%	7	101% (active)	inactive	inactive	inactive	inactive
CCCCCN1CCCC1CNS(=O)(=O)c1cccc(C(=O)Nc2cccc(C(F)(F)F)c2)c1 (stereo not given)	12%	15%	4	96% (active)	inactive	inactive	inactive	inactive
CN1CCN(c2ccnc3ccc(NC(=O)Nc4ccc(Cl)cc4)cc23)CC1	99% (active)	11%	0	103% (active)	inactive	inactive	inactive	inactive
NCC1CCCN1Cc1ccc(-c2cccc(-c3nc4ccc(F)cc4[nH]3)c2)cc1 (stereo not given)	31%	38%	4	100% (active)	inactive	inactive	inactive	inactive
COc1cccc2cc(C(=O)N[C@@H](CC(C)C)C(=O)N[C@H](/C=N/N3CCOC3=O)Cc3ccccc3)oc12	70% (active)	6%	-1	96% (active)	inactive	inactive	inactive	inactive
N#Cc1ccc(S(=O)(=O)N2C(c3cccc([N+](=O)[O-])c3)C(C(=O)c3ccccc3)N(C3CCCCC3)C2c2cccc([N+](=O)[O-])c2)cc1 (stereo not given)	79% (active)	16%	-1	83% (active)	inactive	inactive	inactive	inactive
CC(C)(C)c1ccc(/C=C/C(=O)NCCCCCN2CCC(c3c[nH]c4ccccc34)CC2)cc1	12%	70% (active)	8	91% (active)	inactive	inactive	inactive	inactive
COc1ccc2ccc(OC)c(CNCCCCCCNCc3c(OC)ccc4ccc(OC)cc34)c2c1	32%	100% (active)	-6	101% (active)	inactive	inactive	inactive	inactive
CN1CCN(Cc2nc(-c3ccc4c(Nc5ccc(F)c(O)c5)ccnc4c3)cs2)CC1	100% (active)	0%	7	100% (active)	inactive	inactive	inactive	inactive
Cc1ccc(-c2cc(C(=O)Nc3ccc(S(=O)(=O)N4CC(C)OC(C)C4)cc3)[nH]n2)c(O)c1 (stereo not given)	98% (active)	16%	-1	91% (active)	inactive	inactive	inactive	inactive
COc1ccc(N2CCN(CCCCNC(=O)c3ccc(NC(=O)c4ccc(C(F)(F)F)cc4)cc3)CC2)c(OC)c1	8%	4%	6	100% (active)	inactive	inactive	inactive	inactive
COc1ccc2c(c1)nc(CN=C(N)N)n2Cc1ccc(Cl)cc1	99% (active)	12%	4	102% (active)	inactive	inactive	inactive	inactive
O=C(Nc1ccc(Cl)c(C(F)(F)F)c1)c1ccc(Cl)c([N+](=O)[O-])c1	18%	20%	-2	87% (active)	inactive	inactive	inactive	inactive

SMILES	growth inhibition [1]	inhibition [2]	inhibition [3] [%]	growth inhibition [4]	outcome [5]	outcome [6]	outcome [7]	outcome [8]
Cc1cccc(NC(=O)NC2CCN(CCCCCNC(=O)/C=C/c3ccc(Cl)c(Cl)c3)CC2)c1	21%	34%	-3	101% (active)	inactive	inactive	inactive	inactive
O=C(NC1CCN(Cc2ccc(F)cc2)CC1)c1ccc(-c2cccc(C(F)(F)F)c2)s1	11%	88% (active)	4	83% (active)	inactive	inactive	inactive	inactive
CCCCn1c(N)c(N(Cc2ccco2)C(=O)C=Cc2cc(OC)c3c(c2)OCCO3)c(=O)[nH]c1=O	94% (active)	4%	2	85% (active)	inactive	inactive	inactive	inactive
O=C(Nc1ccc(OC(F)(F)F)cc1)Nc1ccc([N+](=O)[O-])cc1	100% (active)	41%	3	100% (active)	inactive	inactive	inactive	inactive
COc1cc(C)nc2ccc(NC(=O)Nc3cccc4ccccc34)cc12	48%	27%	-3	91% (active)	inactive	inactive	inactive	inactive
COc1ccc(S(=O)(=O)N(c2cc(Br)cc3c2OCC3)S(=O)(=O)c2ccc(OC)c(N3CCN(C)CC3)c2)cc1N1CCN(C)CC1	98% (active)	67% (active)	-8	81% (active)	inactive	inactive	inactive	inactive
COc1ccc(Cl)cc1N1CCN(CCCNC(=O)c2ccc(-c3nc4cc(Cl)c(C)cc4[nH]3)c(F)c2)CC1	91% (active)	-1%	-6	99% (active)	inactive	inactive	inactive	inactive
O=C(NCc1ccc(F)cc1)Nc1cccc(-c2ccc(-c3nc4ccccc4[nH]3)cc2)c1	49%	45%	2	101% (active)	inactive	inactive	inactive	inactive
CCCCNc1nc(NCCCC)c2c(C)c(Cc3ccccc3)c(NCCCC)nc2n1	84% (active)	69% (active)	-10	95% (active)	inactive	inactive	inactive	inactive
CCN(CC)CCCC(C)Nc1ccnc2[nH]c3ccccc3c12 (stereo not given)	38%	0%	6	82% (active)	inactive	inactive	inactive	inactive
CCOc1ccc(C(C)NC(=O)C2COc3ccccc3O2)cc1OCC (stereo not given)	100% (active)	-4%	1	101% (active)	inactive	inactive	inactive	inactive
OC(CNc1cccc(Cl)c1)Cn1c2ccc(Cl)cc2c2cc(Cl)ccc21 (stereo not given)	33%	8%	6	95% (active)	inactive	inactive	inactive	inactive
Cc1ccc(NC(=O)N2CCN(CCCCCNC(=O)/C=C/c3ccc(Cl)c(Cl)c3)CC2)cc1C	-5%	7%	0	94% (active)	inactive	inactive	inactive	inactive
Cc1noc(-c2ccc(N3CCC(C(=O)N4CCN(C(C)C)CC4)CC3)cc2)n1	-2%	-12%	-5	95% (active)	inactive	inactive	inactive	inactive
O=C(Nc1ccc([N+](=O)[O-])cc1)Nc1nc2ccc(Cl)cc2s1	33%	63% (active)	2	92% (active)	inactive	inactive	inactive	inactive
CN(Cc1cccc(O)c1)C1CCN(c2cc(NC(=O)c3ccc(F)cc3)ccn2)CC1	9%	24%	-2	94% (active)	inactive	inactive	inactive	inactive
CON(CCCN(C)C)C(=N)N	-4%	3%	1	92% (active)	inactive	inactive	inactive	inactive
N=c1c2c(n(Cc3ccccc3)c3c1CCC3)CCCC2	39%	4%	-4	86% (active)	inactive	inactive	inactive	inactive
CC1(C)CN2CCCC2c2cc(NC(=O)/C=C/c3ccccc3Cl)ccc21 (stereo not given)	76% (active)	20%	0	88% (active)	inactive	inactive	inactive	inactive
O=S(=O)(c1ccc(OC(F)(F)F)cc1)C1C[C@H]2CC[C@@H](C1)N2S(=O)(=O)c1ccc(Cl)c(C(F)(F)F)c1 (stereo not given in full)	95% (active)	1%	-5	100% (active)	inactive	inactive	inactive	inactive
